Measured values as given in a collection of fitness landscapes (doi:10.1016/j.celrep.2020.107928).
The full ranking holds about 81,000 sequences; the median of “one-hybrid fitness for binding parS DNA” is about -0.17, and the highest 2% start at about 0.51. The list comes from a sample in which the highest values are over-represented; it also holds similar and randomly drawn sequences.

B1: Caulobacter ParB omega fusion; a variant is named by its letters at X, in order, B8GW30 (parent)
chain: MESVVVGEPGMSEGRRGLGRGLSALLGEVDAAPAQAPGEQLGGSREAPIEILQRNPDQPRRTFREEDLEDLSNSIREKGVLQPILVRPSPDTAGEYQIVAGERAWRAAQRAGLKTVPIMVRELDDLAVLEIGIIENVQRADLNVLEEALSYKVLMEKFERTQENIAQTIGKSXSHVANXMRLLXLPDEVQSYLVSGELTAXHARAIAAAADPVALAKQIIEGGLSVRETEALARKAPNLSAGKSKGGRPPRVKDTDTQALESDLSSVLGLDVSIDHRGSTGTLTITYATLEQLDDLCNRLTRGI

Variants of: B1
Experiment: one-hybrid fitness for binding parS DNA (scaled: cognate 1, non-cognate 0); higher = stronger binding
Conditions: with parS DNA site
Procedure, shortened: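 In E. coli USO, a HIS3 reporter with its site placed 19 bp from the promoter was used to select Caulobacter ParB variants randomised at four specificity codons. Growth lasted 48 hours at 37°C on histidine-free M9 containing 0.1 mM IPTG and 5 mM 3-AT. Fitness was taken as the log change in variant-to-wild-type read ratio from Illumina sequencing of pre- and post-selection plasmids, rescaled between the non-cognate and cognate sites.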

Variant | one-hybrid fitness for binding parS DNA
RFCA | 0.518
RFPA | ≤ 0.2
RFQA | 0.579
RFIA | 0.373
RFRA | 0.602
RFYA | 0.578
SFRA | ≤ 0.2
DFQA | ≤ 0.2
NFRA | ≤ 0.2
KFQA | ≤ 0.2
ANER | ≤ 0.2
NGTK | ≤ 0.2
GATP | ≤ 0.2
TTRY | ≤ 0.2
HALT | ≤ 0.2
WTPL | ≤ 0.2
KHYV | ≤ 0.2
QFRS | ≤ 0.2
DFHT | ≤ 0.2
NFWT | ≤ 0.2
RFGP | ≤ 0.2
RFHT | 0.853
DFDT | ≤ 0.2
RFDT | 0.693
RFWD | ≤ 0.2

Variant | one-hybrid fitness for binding parS DNA
NFGT | ≤ 0.2
RFGT | 0.775
RFDR | ≤ 0.2
RFHD | ≤ 0.2
RFWT | 0.649
FTEL | ≤ 0.2
WFGR | ≤ 0.2
AVPM | ≤ 0.2
IHAA | ≤ 0.2
GDDN | ≤ 0.2
RFST | 0.841
RFSN | 0.377
RFRH | 0.219
RFRT | 0.9
RFYT | 0.801
SFCT | ≤ 0.2
RFCR | ≤ 0.2
NFRT | ≤ 0.2
RFIT | 0.508
NFST | ≤ 0.2
RFCT | 0.725
RFPT | 0.376
SRLA | ≤ 0.2
RPYM | ≤ 0.2
QLWS | ≤ 0.2

Variant | one-hybrid fitness for binding parS DNA
QWRP | ≤ 0.2
YTDG | ≤ 0.2
VYTC | ≤ 0.2
AQSP | ≤ 0.2
FRLV | ≤ 0.2
MRTY | ≤ 0.2
RFQP | ≤ 0.2
RFNP | ≤ 0.2
RFLP | ≤ 0.2
RFNN | 0.411
DFLT | ≤ 0.2
RFNT | 0.862
RFQT | 0.8
RFQD | ≤ 0.2
RFLT | 0.75
WYGN | ≤ 0.2
YMRM | ≤ 0.2
YQRV | ≤ 0.2
AIED | ≤ 0.2
TPRA | ≤ 0.2
QTSF | ≤ 0.2
AAYQ | ≤ 0.2
WMAR | ≤ 0.2
RVLY | 0.508
RCLY | 0.49

Variant | one-hybrid fitness for binding parS DNA
RVRY | 0.583
RVDY | 0.427
RVKY | 0.664
RVVY | 0.413
RVYY | 0.495
TIST | ≤ 0.2
CHTY | ≤ 0.2
TCYR | ≤ 0.2
QKCY | ≤ 0.2
TNVQ | ≤ 0.2
CETD | ≤ 0.2
ADRH | ≤ 0.2
QVQF | ≤ 0.2
RRRH | 0.592
RRWD | ≤ 0.2
RRWP | ≤ 0.2
RRYP | ≤ 0.2
RRWS | 0.772
RRIS | 0.753
RRIN | 0.304
RRIH | ≤ 0.2
RRYS | 0.68
RRYD | ≤ 0.2
RRYH | ≤ 0.2
RRDH | ≤ 0.2

Variant | one-hybrid fitness for binding parS DNA
VFKT | ≤ 0.2
HRKK | ≤ 0.2
QLWG | ≤ 0.2
RFHY | 0.462
RRLD | ≤ 0.2
RRRP | 0.203
RRRS | 0.67
RRPS | 0.757
RRRD | ≤ 0.2
RRLS | 0.701
RRLN | 0.396
RRPD | ≤ 0.2
RRPN | 0.246
MLQR | ≤ 0.2
HTWN | ≤ 0.2
YCLV | ≤ 0.2
VKKI | ≤ 0.2
VDFT | ≤ 0.2
LALR | ≤ 0.2
QPAK | ≤ 0.2
VVMR | ≤ 0.2
VDRK | ≤ 0.2
NEFY | ≤ 0.2
RKYS | 0.857
RKID | ≤ 0.2

Variant | one-hybrid fitness for binding parS DNA
RKPS | 0.682
RKYP | ≤ 0.2
RKIP | ≤ 0.2
RKPN | ≤ 0.2
RKYH | ≤ 0.2
RKLP | ≤ 0.2
RKPH | ≤ 0.2
RKIS | 0.958
RKLS | 0.876
RKLD | ≤ 0.2
AWGT | ≤ 0.2
HHGR | ≤ 0.2
DVDS | ≤ 0.2
SCTT | ≤ 0.2
KNMC | ≤ 0.2
RKRN | 0.347
RKRS | 0.747
RKRH | ≤ 0.2
RKWD | ≤ 0.2
RKWS | 0.955
RKWN | 0.364
IFGG | ≤ 0.2
PIND | ≤ 0.2
RDLG | ≤ 0.2
RSLF | 0.228

Variant | one-hybrid fitness for binding parS DNA
RMLG | 1.01
RPLG | ≤ 0.2
RLLR | ≤ 0.2
RLLG | 1.02
RSLG | 0.987
RMLF | 0.238
RLLM | 0.372
RCLG | 1.01
RMLM | 0.363
RELG | 0.217
LDYT | ≤ 0.2
HWFG | ≤ 0.2
EKQG | ≤ 0.2
CHLC | ≤ 0.2
FSIV | ≤ 0.2
ATPA | ≤ 0.2
KWRR | ≤ 0.2
QQPM | ≤ 0.2
ALLC | ≤ 0.2
TRRD | ≤ 0.2
NQPG | ≤ 0.2
PPRF | ≤ 0.2
RILK | ≤ 0.2
RILF | 0.269
RILG | 0.993

Variant | one-hybrid fitness for binding parS DNA
YPTC | ≤ 0.2
MMSV | ≤ 0.2
EQTA | ≤ 0.2
ACKY | ≤ 0.2
RNEN | ≤ 0.2
RNEI | ≤ 0.2
RNED | ≤ 0.2
RNEG | 0.677
RNES | 0.776
RNEC | 0.613
RNEP | ≤ 0.2
RNEY | ≤ 0.2
RNEH | ≤ 0.2
FPSI | ≤ 0.2
MKLG | ≤ 0.2
VKMN | ≤ 0.2
KPPS | ≤ 0.2
RADF | ≤ 0.2
RADQ | ≤ 0.2
RANK | ≤ 0.2
RANC | 0.98
RADC | 0.856
RANR | ≤ 0.2
